Laboratory results taken from the supplement of paper PMC9334596.
Several values for one entry are separate records, joined by “and”; a condition that tells them apart may be missing. Equal entries are not always repeated. Whole data set: some 5,300 compounds, median “PER2::LUC luminescence relative to vehicle control” near 0.96, cut for the highest 2% near 1.3. The list comes from a sample in which the highest values are over-represented; it also holds similar structures and randomly drawn compounds.

Test system: mPer2Luc MEF
Assay: PER2::LUC luminescence relative to vehicle control (fold of vehicle); higher = higher PER2::LUC reporter signal
Details: 10 µM
Procedure, shortened: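 In 384-well plates, ~3000 mPer2Luc reporter mouse embryonic fibroblasts per well were cultured in DMEM with 10% FBS at 37 °C and 5% CO2 for 48 h before compounds from commercial libraries were added at 10 μM. ONE-Glo luciferase readings were taken 24 h and 30 h after treatment. Each value is PER2::LUC luminescence given as fold of vehicle control.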

CCOc1ccc2nc(S(N)(=O)=O)sc2c1
PER2::LUC luminescence (time after treatment 24 h): 1.19 | PER2::LUC luminescence (time after treatment 30 h): 1.28

CN(Cc1ccccc1)c1ccc2cc(C(=O)O)c(=O)oc2c1
PER2::LUC luminescence (time after treatment 24 h): 1.06 | PER2::LUC luminescence (time after treatment 30 h): 0.948

COc1cc(NC(=O)c2ccccn2)ccc1Cl
PER2::LUC luminescence (time after treatment 24 h): 1.13 | PER2::LUC luminescence (time after treatment 30 h): 1.38

NC[C@@H](O)c1ccc(O)c(O)c1
PER2::LUC luminescence (time after treatment 24 h): 1.26 | PER2::LUC luminescence (time after treatment 30 h): 1.04

CC(C(=O)O)c1ccc(N2Cc3ccccc3C2=O)cc1 (stereo not given)
PER2::LUC luminescence (time after treatment 24 h): 1.02 | PER2::LUC luminescence (time after treatment 30 h): 1.34

CC1(C)S[C@@H]2[C@H](NC(=O)[C@H](N)c3ccccc3)C(=O)N2[C@H]1C(=O)O
PER2::LUC luminescence (time after treatment 24 h): 1.04 and 0.885 | PER2::LUC luminescence (time after treatment 30 h): 0.911 and 0.808

O=C(OOC(=O)c1ccccc1)c1ccccc1
PER2::LUC luminescence (time after treatment 24 h): 1.2 | PER2::LUC luminescence (time after treatment 30 h): 0.843

CC(C)[C@H](NC(=O)CCCCCN1C(=O)C=CC1=O)C(=O)N[C@@H](CCCNC(N)=O)C(=O)Nc1ccc(COC(=O)Oc2ccc([N+](=O)[O-])cc2)cc1
PER2::LUC luminescence (time after treatment 24 h): 0.958 | PER2::LUC luminescence (time after treatment 30 h): 1.07

CCCCCCCCCCC1=C(C)C(=O)C(OC)=C(OC)C1=O
PER2::LUC luminescence (time after treatment 24 h): 1.02 | PER2::LUC luminescence (time after treatment 30 h): 0.992

CCOC(=O)CCCCCCCCCCCN(C)C(=O)CO[C@H](C)[C@@H](C)OCC(=O)N(C)CCCCCCCCCCCC(=O)OCC
PER2::LUC luminescence (time after treatment 24 h): 1.2 | PER2::LUC luminescence (time after treatment 30 h): 1.08

Cc1ccc(O)cc1Nc1ccnc(Nc2cccc(C(N)=O)c2)n1
PER2::LUC luminescence (time after treatment 24 h): 1.05 | PER2::LUC luminescence (time after treatment 30 h): 1.02

O=C(c1ccc(OCCN2CCCCC2)cc1)c1c(-c2ccc(O)cc2)sc2cc(O)ccc12
PER2::LUC luminescence (time after treatment 24 h): 0.35 | PER2::LUC luminescence (time after treatment 30 h): 0.69

CC1=C([C@@H]2C=C3[C@@H](CC[C@]4(C)[C@@H]([C@H](C)CCCC(C)C)CC[C@@H]34)n3c(=O)n(-c4ccccc4)c(=O)n32)C[C@@H](O)C[C@@H]1O
PER2::LUC luminescence (time after treatment 24 h): 0.94 | PER2::LUC luminescence (time after treatment 30 h): 0.899

CC(C)(C)c1nc2c3cc[nH]c(=O)c3c3cc(F)ccc3c2[nH]1
PER2::LUC luminescence (time after treatment 24 h): 0.802 | PER2::LUC luminescence (time after treatment 30 h): 0.906

O=c1[nH]c2ccccc2c2ccccc12
PER2::LUC luminescence (time after treatment 24 h): 1.19 | PER2::LUC luminescence (time after treatment 30 h): 0.972

O=C(Nc1ccc(Cl)cc1CN1C(=O)c2ccccc2C1=O)c1ccccc1O
PER2::LUC luminescence (time after treatment 24 h): 1.03 | PER2::LUC luminescence (time after treatment 30 h): 1.02

COc1ccc(-c2cc(=O)c3ccc(O)cc3o2)cc1
PER2::LUC luminescence (time after treatment 24 h): 1.19 | PER2::LUC luminescence (time after treatment 30 h): 1.23

CCN1CCN(Cc2ccc(NC(=O)Nc3ccc(Oc4cc(NC)ncn4)cc3)cc2C(F)(F)F)CC1
PER2::LUC luminescence (time after treatment 24 h): 0.107 | PER2::LUC luminescence (time after treatment 30 h): 0.14

COc1ccc([C@@H]2OC[C@@H]3[C@H]2CO[C@H]3c2ccc(OC)c(OC)c2)cc1OC
PER2::LUC luminescence (time after treatment 24 h): 1.05 | PER2::LUC luminescence (time after treatment 30 h): 1.07

CON(Cc1ccc(F)cc1)C(=O)/C=C(\O)C(=O)O
PER2::LUC luminescence (time after treatment 24 h): 0.942 | PER2::LUC luminescence (time after treatment 30 h): 0.968

Nc1nc2ccc(OC(F)(F)F)cc2s1
PER2::LUC luminescence (time after treatment 24 h): 1.26 and 0.999 | PER2::LUC luminescence (time after treatment 30 h): 1.5 and 1.06

O=C(O)[C@H]1O[C@@H](Oc2cc3oc(-c4ccccc4)cc(=O)c3c(O)c2O)[C@H](O)[C@@H](O)[C@@H]1O
PER2::LUC luminescence (time after treatment 24 h): 1.22 | PER2::LUC luminescence (time after treatment 30 h): 1.34

CN(C)Cc1nc(-c2cn(C)c3ccccc23)no1
PER2::LUC luminescence (time after treatment 24 h): 0.847 | PER2::LUC luminescence (time after treatment 30 h): 0.949

CC(=Cc1ccc(C(=O)O)cc1)c1ccc2c(c1)C(C)(C)CCC2(C)C
PER2::LUC luminescence (time after treatment 24 h): 1.66 | PER2::LUC luminescence (time after treatment 30 h): 1.52

O=C(Nc1ncc([N+](=O)[O-])s1)c1ccc([N+](=O)[O-])c(Cl)c1
PER2::LUC luminescence (time after treatment 24 h): 0.928 | PER2::LUC luminescence (time after treatment 30 h): 1.22

O=C(O)c1c[nH]c(=O)cn1
PER2::LUC luminescence (time after treatment 24 h): 1.08 | PER2::LUC luminescence (time after treatment 30 h): 0.999

CO[C@H]1C[C@H](O[C@@H]2/C(C)=C/C[C@@H]3C[C@@H](C[C@]4(CC[C@H](C)[C@H](C5CCCCC5)O4)O3)OC(=O)[C@H]3C=C(C)/C(=N\O)[C@H]4OCC(=C/C=C/[C@@H]2C)[C@@]34O)O[C@@H](C)[C@@H]1O
PER2::LUC luminescence (time after treatment 24 h): 0.989 | PER2::LUC luminescence (time after treatment 30 h): 0.929

O=C(NCCO)c1ccc2c(c1)nc(Nc1cccc(Cl)c1)c1ccncc12
PER2::LUC luminescence (time after treatment 24 h): 1.03 | PER2::LUC luminescence (time after treatment 30 h): 0.995

C=CC1=C(C)C2=CC3=NC(=C(CC(=O)O)C4=NC(=C(C)C4=C(O)O)C=c4[nH]c(c(C)c4CC)=CC1=N2)C(CCC(=O)O)C3C (stereo not given)
PER2::LUC luminescence (time after treatment 24 h): 0.911 | PER2::LUC luminescence (time after treatment 30 h): 0.984

CC(=O)Oc1ccccc1C(=O)Nc1ncc([N+](=O)[O-])s1
PER2::LUC luminescence (time after treatment 24 h): 0.826 | PER2::LUC luminescence (time after treatment 30 h): 1.16

Cc1c(OCC(F)(F)F)ccnc1C[S@@+]([O-])c1nc2ccccc2[nH]1
PER2::LUC luminescence (time after treatment 24 h): 1.68 and 1.14 | PER2::LUC luminescence (time after treatment 30 h): 1.73 and 1.12

COc1cc(OC)c2c(OC)c(-c3ccc4c(c3)OCO4)c(=O)oc2c1
PER2::LUC luminescence (time after treatment 24 h): 1.02 | PER2::LUC luminescence (time after treatment 30 h): 1.21

CC(=O)OC[C@@]1(O)C[C@@]23CC[C@@H]4c5ccoc5CC[C@@]4(C)[C@@H]2CC[C@@H]1C3
PER2::LUC luminescence (time after treatment 24 h): 1.05 | PER2::LUC luminescence (time after treatment 30 h): 1.06

O=C(CCc1ccccc1)N1CCC(O)(Cn2cnc3cc(Cl)ccc3c2=O)CC1
PER2::LUC luminescence (time after treatment 24 h): 0.949 | PER2::LUC luminescence (time after treatment 30 h): 0.916

CC(C)C[C@H](NC(=O)[C@H](CCC(N)=O)NC(=O)[C@H](CCCCN)NC(=O)[C@H](CCC(N)=O)NC(=O)[C@@H](N)CCC(=O)O)C(=O)N[C@@H](CCC(N)=O)C(=O)O
PER2::LUC luminescence (time after treatment 24 h): 1.03 | PER2::LUC luminescence (time after treatment 30 h): 0.938

CCC(=O)O[C@]1(C(=O)CCl)[C@@H](C)C[C@H]2[C@@H]3CCC4=CC(=O)C=C[C@]4(C)[C@@]3(F)[C@@H](O)C[C@@]21C
PER2::LUC luminescence (time after treatment 24 h): 0.711 | PER2::LUC luminescence (time after treatment 30 h): 1.08

OC[C@H]1O[C@@H](Oc2ccc(O)cc2)[C@H](O)[C@@H](O)[C@@H]1O
PER2::LUC luminescence (time after treatment 24 h): 1.02 | PER2::LUC luminescence (time after treatment 30 h): 0.876

CCCCN(CCCC)C(=O)CN1C[C@H](c2ccc3c(c2)OCO3)[C@@H](C(=O)O)[C@@H]1c1ccc(OC)cc1
PER2::LUC luminescence (time after treatment 24 h): 2.23 | PER2::LUC luminescence (time after treatment 30 h): 2.08

C[C@@H](O)CCCCn1c(=O)c2c(ncn2C)n(C)c1=O
PER2::LUC luminescence (time after treatment 24 h): 0.991 | PER2::LUC luminescence (time after treatment 30 h): 0.943

CN(CCCNC(=O)c1ccc2nc3c(c(Cl)c2c1)CCCC3)Cc1ccccc1
PER2::LUC luminescence (time after treatment 24 h): 0.848 | PER2::LUC luminescence (time after treatment 30 h): 0.958

Clc1ccc(COC(Cn2ccnc2)c2ccc(Cl)cc2Cl)c(Cl)c1 (stereo not given)
PER2::LUC luminescence (time after treatment 24 h): 1.04 and 0.591 | PER2::LUC luminescence (time after treatment 30 h): 1.29 and 1.01

NC(=O)c1ncn([C@@H]2O[C@H](CO)[C@@H](O)[C@H]2O)c1N
PER2::LUC luminescence (time after treatment 24 h): 1.32 and 0.733 | PER2::LUC luminescence (time after treatment 30 h): 1.18 and 0.988

CCCN(CCc1cccs1)C1CCc2c(O)cccc2C1 (racemic)
PER2::LUC luminescence (time after treatment 24 h): 0.965 | PER2::LUC luminescence (time after treatment 30 h): 0.906

COc1cc(OC)c2c(=O)cc(-c3ccccc3)oc2c1
PER2::LUC luminescence (time after treatment 24 h): 1.01 | PER2::LUC luminescence (time after treatment 30 h): 1.12

O=C(Nc1cccc(C(F)(F)F)c1)Nc1cc(Cl)ccc1C(=O)O
PER2::LUC luminescence (time after treatment 24 h): 1.07 | PER2::LUC luminescence (time after treatment 30 h): 1

O=c1c(O)c(-c2ccc(O)cc2O)oc2cc(O)cc(O)c12
PER2::LUC luminescence (time after treatment 24 h): 0.955 | PER2::LUC luminescence (time after treatment 30 h): 0.963

C[C@@H]1CCO[C@H]2Cn3cc(C(=O)NCc4ccc(F)cc4F)c(=O)c(O)c3C(=O)N12
PER2::LUC luminescence (time after treatment 24 h): 1.35 and 1.15 | PER2::LUC luminescence (time after treatment 30 h): 1.4 and 1.2

O=c1c2ccccc2nc2n1CCc1c-2[nH]c2ccccc12
PER2::LUC luminescence (time after treatment 24 h): 1.36 | PER2::LUC luminescence (time after treatment 30 h): 1.51

O=C1NC(=O)/C(=C/c2ccc3c(c2)OC(F)(F)O3)S1
PER2::LUC luminescence (time after treatment 24 h): 1.31 and 1.12 | PER2::LUC luminescence (time after treatment 30 h): 1.42 and 1.06

COc1ccc(CNc2nc(NCc3ccc(OC)cc3)c3ncn(C(C)C)c3n2)cc1
PER2::LUC luminescence (time after treatment 24 h): 0.991 | PER2::LUC luminescence (time after treatment 30 h): 1.22
